Source: PubChem BioAssay (National Center for Advancing Translational Sciences (NCATS))
This is a sample that favours compounds with a hit; in the whole collection about 3.3% have one here.
AmpC inh detg – inhibitors of E. coli AmpC beta-lactamase with detergent | Potency, µM (titrated, usually from 114 µM), hits mostly inhibitors | AmpC hydrolysis of nitrocefin, absorbance 480 nm, 0.01% Triton | hit rate 0.041% among 370,000 | AID 485294; note: nearly all actives have a fitted effect of over 25% in size
Target sequence (P00811 whole entry, looked up): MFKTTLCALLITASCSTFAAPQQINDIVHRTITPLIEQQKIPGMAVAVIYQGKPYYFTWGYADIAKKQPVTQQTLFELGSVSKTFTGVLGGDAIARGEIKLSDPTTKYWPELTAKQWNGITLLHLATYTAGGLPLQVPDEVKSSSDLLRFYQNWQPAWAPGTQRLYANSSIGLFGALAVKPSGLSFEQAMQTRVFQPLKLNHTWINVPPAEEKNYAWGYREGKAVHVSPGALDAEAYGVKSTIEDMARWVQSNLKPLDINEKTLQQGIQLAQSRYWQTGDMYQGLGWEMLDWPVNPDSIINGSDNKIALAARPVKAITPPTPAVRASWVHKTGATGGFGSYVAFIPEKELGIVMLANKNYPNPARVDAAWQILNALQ
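AmpC (5.3 nM in the dispensed reagent) in 20 mM phosphate pH 7.0 with 0.01% (detergent screen) or 0.0001% Triton X-100 was preincubated with compounds for 15 min at room temperature. Nitrocefin was then added from an 800 uM solution, and hydrolysis was followed at 480 nm.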
Sm TGR inh – blocks Schistosoma mansoni thioredoxin glutathione reductase; hit rate 3% among 360,000; Q962Y6; Potency, µM (doses to about 114 µM), usual class: inhibitors; AID 485364; purified TGR, DTNB reduction, TNB absorbance 405 nm; note: nearly all actives have a fitted effect of over 60% in size
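Kinetic colorimetric format: TGR-catalysed, NADPH-driven DTNB reduction monitored via TNB absorbance. Enzyme dispensed at 20 nM; compound exposure 15 min at room temperature before reaction start.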
AmpC no deterg – blocks E. coli AmpC beta-lactamase in detergent-free assay; AmpC nitrocefin hydrolysis, absorbance 480 nm, 0.0001% Triton; P00811; AID 485341; Potency, µM (highest dose often 57.1 µM), most hits filed as inhibitors; hit rate 0.52% among 330,000; note: nearly all actives have a fitted effect of over 20% in size
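AmpC (5.3 nM in the dispensed reagent) in 20 mM phosphate pH 7.0 with 0.01% (detergent screen) or 0.0001% Triton X-100 was preincubated with compounds for 15 min at room temperature. Nitrocefin was then added from an 800 uM solution, and hydrolysis was followed at 480 nm.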
Large screens that a line does not name were inactive. Calls come from the whole dose curve; as a rule, active = well fitted curve in the direction sought with a large enough effect; inconclusive = small, poorly fitted or top-dose-only effect, or another doubt; inactive = no such curve, though single readings can be large; an effect the other way counts as inactive or inconclusive.

CCOP(=O)(OCC)C(NC(=O)c1cccs1)c1ccccc1 (configuration not stated)	none
COc1ccc(-c2ncccc2OC(=O)C23CC4CC(CC(C4)C2)C3)cc1OC	none
COc1cc(SC)ccc1C(=O)N1CCN(c2ccccc2F)CC1	none (no result: Sm TGR inh)
COc1ccc(C(=O)Cn2cc([N+](=O)[O-])nc2C)cc1	none
Cn1c(=O)n(C)c2cc([N+](=O)[O-])c(N3CCNCC3)cc21	Sm TGR inh inconclusive
C/C(=N\Nc1ccc(Cl)c(C(=O)O)c1)c1ccc(Br)s1	Sm TGR inh 50µM
COc1ccc(Cl)cc1C(=O)NCC(c1ccc(N(C)C)cc1)N1CCOCC1 (configuration not stated)	none (no result: AmpC no deterg)
S=c1[nH]nc(-c2ccncc2)n1/N=C/C=C/c1ccco1	Sm TGR inh 22µM
Cc1ccccc1Nc1c(-c2cccc(Cl)c2)nc2ncccn12	none (no result: AmpC no deterg)
CC(=O)Nc1cc(NC(C)=O)cc(C(=O)N2CCCC3CCCCC32)c1 (configuration not stated)	AmpC inh detg inconclusive
O=C(CN1C(=O)COc2ccc(S(=O)(=O)N3CCCC3)cc21)N1CCN(c2cccc(C(F)(F)F)c2)CC1	AmpC inh detg inconclusive (no result: AmpC no deterg)
Cc1nc([N+](=O)[O-])c(Br)n1CC(=O)c1ccc(Cl)cc1	AmpC inh detg inconclusive, Sm TGR inh 7.1µM
CCN(c1ccc(C(=O)CN2C(=O)NC3(CCOc4ccccc43)C2=O)cc1)S(C)(=O)=O (configuration not stated)	none
CCCc1cc(SCC(=O)Nc2c(C)n(C)n(-c3ccccc3)c2=O)n2c(nc3ccccc32)c1C#N	Sm TGR inh 1.78µM
O=C(CCc1ccccc1)OCC(=O)c1ccc(Br)cc1	none
O=C1CC(c2ccco2)CC(O)=C1C=NCCN1CCNCC1 (configuration not stated)	Sm TGR inh 39.8µM
NS(=O)(=O)c1ccc(-c2ccc(/C=C3\NC(=S)NC3=O)o2)cc1	Sm TGR inh 8.91µM
CCCCOc1cccc(C(=O)Nc2ccc(S(=O)(=O)Nc3cc(C)on3)cc2)c1	none
CCOc1ccc(N2C(=O)CC(N3CCN(c4ccc(F)cc4)CC3)C2=O)cc1 (configuration not stated)	Sm TGR inh 44.7µM
CC1CC(=O)N(CC(=O)Nc2ccccc2F)c2ccccc2S1(=O)=O (configuration not stated)	AmpC inh detg inconclusive
Cc1ccc(S(=O)(=O)NCCSCc2ccco2)cc1	Sm TGR inh inconclusive
CCOc1ccc(C2OC34CCCCC3C(C#N)(C#N)C2(C#N)C(=N)O4)cc1OC (configuration not stated)	Sm TGR inh 50.1µM
Cc1cccc(/C=N/n2c(-c3ccco3)n[nH]c2=S)c1	none
Cc1c(O)c(CN2CCCC2)cc2c1oc(=O)c1ccccc12	AmpC inh detg inconclusive, Sm TGR inh 50µM
Cc1ccc(S(=O)(=O)/N=C(/Nc2cccc3ccccc23)c2ccc(F)cc2)cc1	none
CCc1ccc2[nH]c(=O)c(C(c3nnnn3CC3CCCO3)N3CCN4CCCC4C3)cc2c1 (configuration not stated)	Sm TGR inh inconclusive
COCCCNC(=O)c1ccc(N(C)S(C)(=O)=O)cc1	Sm TGR inh 28µM
CC(C(=O)C12CC3CC(CC(C3)C1)C2)N1CCOCC1 (configuration not stated)	none
NC1CCc2cc(O)c(O)cc2C1 (configuration not stated)	AmpC inh detg inconclusive, Sm TGR inh 45µM
CCCCN(C(=O)CSc1n[nH]c(-c2ccc(C)cc2)n1)c1c(N)n(CCCC)c(=O)[nH]c1=O	none
CCOCCSc1nc2c(c(-c3cccs3)c1C#N)CC/C2=C/c1cccs1	Sm TGR inh 45µM, AmpC no deterg inconclusive
C=CCN(CC=C)c1nc2ccccc2nc1C(C#N)C(=O)OC(C)C (configuration not stated)	Sm TGR inh 28.2µM
O=C(CSc1nc2ccccc2c(=O)[nH]1)Nc1cccc([N+](=O)[O-])c1	AmpC inh detg inconclusive
O=C(CCC(=O)c1ccc(F)cc1)OCc1nnc(-c2ccc([N+](=O)[O-])cc2)o1	AmpC inh detg inconclusive, Sm TGR inh 20µM
CC(O)CN=c1cc(-c2ccccc2)oc2ccc(Cl)cc12 (configuration not stated)	AmpC inh detg inconclusive
CCn1c([N+](=O)[O-])nc2c1c(=O)[nH]c(=O)n2C	Sm TGR inh 25µM
Cc1ccc(C2=NN(CC(=O)NCCc3ccccc3)C(=O)CC2)cc1	none (no result: AmpC no deterg)
O=C1NCCCC1C(=O)N/N=C/c1cccc(Cl)c1 (configuration not stated)	none
C/C(=N\NC(=O)c1ccc(Cl)c(Cl)c1)c1ccc(Br)s1	AmpC inh detg inconclusive
CC1CCN(c2cc(N(C)CCO)c([N+](=O)[O-])c3nonc23)CC1	Sm TGR inh 45µM
Cc1ccc(C23CC4CC(CC(C(=O)NC(C)C(N)=O)(C4)C2)C3)cc1 (configuration not stated)	none
COc1ccc(/C(N)=N/OC(=O)C2CCCCC2)cc1OC	none
CC(=O)c1cc2c(cc1NC(=O)CCn1cccc1)OCO2	Sm TGR inh 35.5µM
CCOC(=O)N1CCN(C2CC(=O)N(c3ccccc3)C2=O)CC1 (configuration not stated)	none
Cc1ccc(S(=O)(=O)NCCC(=O)N2CCN(C/C=C/c3ccccc3)CC2)cc1	none
COc1cccc(CNC(=O)c2ccc(CNS(=O)(=O)c3ccc(C)cc3)cc2)c1	none (no result: AmpC no deterg)
NC(=O)CSc1ncc2c(n1)-c1ccccc1N(Cc1cccc(F)c1)S2(=O)=O	none (no result: AmpC no deterg)
O=C(NC(=S)Nc1ccc(CN2CCOCC2)cc1)c1ccco1	AmpC inh detg inconclusive, Sm TGR inh 32µM
Cc1oc(=O)c(NC(=O)c2ccccc2)cc1C(N)=O	none
CCC(c1nnnn1CCc1ccccc1)N(Cc1ccco1)Cc1cc2c(C)ccc(C)c2[nH]c1=O (configuration not stated)	Sm TGR inh inconclusive
Cc1ccc(Cc2cn3cc(-c4ccccc4)nc3s2)cc1	none (no result: AmpC no deterg)
Cc1ccc(/C=N/n2c(-c3cccc(Cl)c3)n[nH]c2=S)o1	none
CC(C)=CCCC(C)CN1CCC(n2nccc2NC(=O)c2ccc3c(c2)OCO3)CC1 (configuration not stated)	none
Brc1ccc(-c2nc3ncccn3c2NC2CCCCC2)o1	Sm TGR inh 35µM
COc1cccc(CNC(=O)CCCn2c(=S)[nH]c3cc4c(cc3c2=O)OCO4)c1	none
CN(C)c1ccc(C(CNC(=O)c2ccccc2F)N2CCc3ccccc32)cc1 (configuration not stated)	none (no result: AmpC no deterg)
O=C(c1ccco1)N1CCN(C(c2cccs2)c2nnnn2C2CCCC2)CC1 (configuration not stated)	none
